Assay outcomes: PubChem BioAssay, National Center for Advancing Translational Sciences (NCATS)
Shiga toxin inh: A qHTS for Small Molecule Inhibitors of Shiga Toxin; Vero cells, Shiga toxin protein synthesis inhibition reporter; inhibition, % at 38.7 µM; 290,000 tested, 9.2% active; in the data active = inhibition mostly above about 28%, no sharp cut-off; inactive = mostly below about 43%; note: 0% is about no effect
CHX counter: Cycloheximide Counterscreen for Small Molecule Inhibitors of Shiga Toxin; 300,000 tested, 12% active; max response, %; AID 2314, 2010; cell reporter, cycloheximide protein synthesis inhibition counterscreen; in the data active = max response mostly above about 13%, no sharp cut-off; inactive = mostly below about 14%; note: read at 38.3 µM for the half of the compounds with a filed dose; 0% is about no effect
Pf growth 96h: Primary qHTS for delayed death inhibitors of the malarial parasite plastid, 96 hour incubation. Potency, µM (series often up to 28.7 µM), for the others: at the top dose activity change, negative = inhibition, usual class: inhibitors. 320,000 tested, 6.9% active. P. falciparum luciferase reporter growth, 96 h; note: potency is the fitted concentration of half-maximal effect; % is set by controls: 0 for no effect and ±100 for the full control effect
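Two-generation exposure (96 h) targets delayed-death phenotype. Reporter parasites carrying integrated firefly luciferase, in red cells at 2% hematocrit and 0.05% parasitemia final, kept at 37 C, 5% CO2; luminescence loss indicates inhibition.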
Pf growth 48h: Primary qHTS for delayed death inhibitors of the malarial parasite plastid, 48 hour incubation; P. falciparum luciferase growth in erythrocytes, 48 h; AID 504832, 2011; 310,000 tested, 5.9% active; Potency, µM (top dose mostly 28.7 µM), inactives show top-dose activity change, negative = inhibition, most hits filed as inhibitors; note: potency is the fitted concentration of half-maximal effect; % is set by controls: 0 for no effect and ±100 for the full control effect
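Compounds are pin-transferred into medium, infected erythrocytes (2% hematocrit, 0.1% parasitemia final) are added, and plates sit one parasite generation at 37 C in 5% CO2. Detection reagent is then added and luminescence measured.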
Numbers without * were called inactive; i = inactive; ? = inconclusive; · = no result shown; [ ] = remark or other dose. Hits are enriched below; roughly 21% of the tested compounds scored in any of these assays. Unless noted, calls come from the whole dose curve; as a rule, active = well fitted inhibition curve with a large enough effect; inconclusive = small, poorly fitted or top-dose-only effect, or another doubt; inactive = no such curve, though single readings can be large or run the other way.

SMILES	Shiga toxin inh	CHX counter	Pf growth 96h	Pf growth 48h
CCOC(=O)Nc1ccc2c(CN3CCN(S(=O)(=O)c4ccccc4F)CC3)cc(=O)oc2c1	·	·	10µM*	9.3µM*
COc1cc(/C=N/NC(=O)c2c(-c3c(Cl)cccc3Cl)noc2C)ccc1OCC(N)=O	-15	-1	6%	0%
COc1ccc(-c2cc(=O)c3c(O)cc(O)cc3o2)cc1	·	·	18%	3%
CCCOC(=O)c1ccc(Oc2coc3c(CN(CC)CC)c(O)ccc3c2=O)cc1	10	-1	12µM*	?
CCC(C)NC(=O)C(Sc1ccccc1)c1ccccc1 (stereo not given)	-14	-1	?	?
CN1/C(=C\C=N\O)C(C)(C)c2ccccc21	50	-2	-9%	16%
COc1ccc(N2CCN(C3CCCN(Cc4cccc(OC)c4)C3)CC2)cc1 (stereo not given)	-8	-1	?	-20%
COC(=O)c1c(C)nn(-c2ccccc2)c1-n1cccc1	-12	-7	?	·
Cc1ccccc1-n1ncc2c(SCC(=O)NCc3cccs3)ncnc21	19	13	5.2µM*	-27%
Cc1c(NC(=O)c2ccc3nsnc3c2)cccc1[N+](=O)[O-]	45	2	10%	-20%
CCc1ccc(CC2S/C(=C(\C#N)C(C)=O)NC2=O)cc1 (stereo not given)	37	10	2.9µM*	?
CC1(C)CC(NC(=O)c2cc(S(=O)(=O)N3CCOCC3)c(Cl)cc2Cl)CC(C)(C)N1	·	·	?	-8%
O=C1/C(=C\c2cccnc2)CCc2ccccc21	67	29*	0%	1%
NNC(=O)CN1C(c2ccc(Cl)cc2)=Nc2ccc(Br)cc2C1c1ccccc1 (stereo not given)	-16	-3	34%	8.3µM*
CC(C)c1ccc(/C=C2\SC(=S)N(CC(=O)NCCCN3CCOCC3)C2=O)cc1	46	39*	2%	25%
CN(C(=O)C1CCN(S(=O)(=O)c2cccs2)CC1)C1CCCCC1	28	2	1.7µM*	-16%
CC(=O)c1cccc(NC(=O)C2=CN3CCS(=O)(=O)N=C3C=C2)c1	·	·	-13%	-12%
COc1cccc(-c2noc(CCC(=O)NC3CCCC3)n2)c1	5	19	-10%	27%
COc1cc(NC(=O)CCc2nnc3ccc(N4CCC5(CC4)OCCO5)nn23)cc(OC)c1	5	-6	?	-14%
CCN1C(=O)c2ccccc2S(=O)(=O)c2ccc(C(=O)NC(C)C)cc21	-7	-2	?	0%[0.00184 µM]
CC1(C)NC(=O)N(CCCOc2ccc(Br)cc2Cl)C1=O	134*	40*	·	105%
COc1ccc(-c2cc(C(=O)N3CCN(c4ccccc4)CC3)no2)cc1	93*	37*	3%	131%
CC(C)(C)C(=O)NNC(=O)CCCOc1ccc(Cl)cc1Cl	-7	-2	?	-12%
C[C@H]1O[C@@H](O[C@H]2[C@@H](O)C[C@H](O[C@H]3[C@@H](O)C[C@H](O[C@H]4CC[C@@]5(C)[C@H](CC[C@@H]6[C@@H]5CC[C@]5(C)[C@@H](C7=CC(=O)OC7)CC[C@]65O)C4)O[C@@H]3C)O[C@@H]2C)C[C@H](O)[C@@H]1O	-23	-7	4.1µM*	?
O=C(NCCc1ccccc1)Nc1ccc2c(c1)OCO2	156*	61*	16%	0%
SMILES	Shiga toxin inh	CHX counter	Pf growth 96h	Pf growth 48h
CCCN(CC(=O)Nc1ccccc1C)C(=O)CSc1ccccc1C	·	·	-12%	?
CCOC(=O)C1CN(S(=O)(=O)c2ccc(Cl)cc2)c2cc(S(=O)(=O)CC)ccc2O1 (stereo not given)	29	-5	-29%	?
CCOC(=O)c1sc(=NC(=O)c2ccc(Cl)s2)n(C)c1C	59*	31*	155%	126%
CCN1CCN(S(=O)(=O)c2ccc(Cl)c(C(=O)NC(C)c3ccccc3Cl)c2)CC1 (stereo not given)	·	·	5%	-12%
NS(=O)(=O)c1ccc(CNC(=O)c2scc3c2CCCC3)cc1	-9	2	?	-10%
Cc1ccccc1/C=N/Nc1ccc(Cl)nn1	30	11	3%	6%
CCC(NC(=O)Cc1c(C)c2cc3c(cc2oc1=O)OC(C)(C)CC3)C(=O)O (stereo not given)	23	21*	267%	167%
O=C(Nc1nc(-c2ccccc2)cs1)c1cccc([N+](=O)[O-])c1	100*	50*	107%	-24%
COc1ccc(-c2cccc(C(=O)N3CCOCC3)c2)cc1	57*	30*	10%	13%
CCOc1ccc(N(C)S(=O)(=O)c2cc(-c3cc(C)no3)ccc2CC)cc1	-7	12	-19%	12µM*
CCN(CC)S(=O)(=O)c1ccc(C)c(NC(=O)COc2ccc3c(C)cc(=O)oc3c2)c1	-6	-2	14%	2%
